High-throughput results deposited in PubChem BioAssay by National Center for Advancing Translational Sciences (NCATS).
Pol beta inh: DNA polymerase beta (human) inhibition; P06746; Pol beta primer extension/strand displacement, fluorescence kinetic; Potency, µM (highest dose often 114 µM), for inactives: top-dose activity change, negative = inhibition, actives largely listed as inhibitors; hit rate 1.3% among 340,000; AID 485314; note: potency is the fitted concentration of half-maximal effect; % is set by controls: 0 for no effect and ±100 for the full control effect
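Preincubation: enzyme (10 nM) with compound, 15 min, RT. Reaction: substrate added to 50 nM final. Reads: 0 and 10 min. Analysis: normalized, Hill fit.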
Pol iota inh: blocks human DNA polymerase iota activity; Q9UNA4; Pol iota fluorescent replication assay, 10 min; Potency, µM (highest dose often 115 µM), inactives show at the top dose activity, negative = inhibition, actives largely listed as inhibitors; hit rate 1% among 390,000; AID 588590; note: potency is the fitted concentration of half-maximal effect
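Fluorescent replication assay read twice, at 0 min and 10 min after adding 50 nM (final) substrate. Enzyme (10 nM) and compounds were first incubated 15 min at room temperature; enzyme-free buffer wells were negative controls.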
PI4K2A inh: PI4K2A (human) kinase inhibition. Q9BTU6. purified PI4K2A, ADP-Glo luminescence, 1 h; hits give low values. hit rate 0.13% among 420,000. activity change, negative = inhibition, % at 76.9 µM; in the data active = activity change below about -50%; inconclusive = mostly about -30% to -49%;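 note: -100% = wells without enzyme as full effect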
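ADP-Glo luminescence measured ADP generated by PI4K2A enzyme (4 ug/mL before mixing) with 1.2 mM PI substrate (pre-mix) and 300 microM ATP (pre-mix). Tris pH7.5 buffer with MgCl2, Triton X-100; 1 h reaction at ambient temperature.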
Pol kappa inh-1: DNA polymerase kappa (human) inhibition; Q9UBT6; purified Pol kappa, fluorescent DNA synthesis assay, 10 min; hit rate 0.53% among 400,000; Potency, µM (top dose mostly 107 µM), for the others: at the top dose activity, negative = inhibition, most hits filed as inhibitors; note: potency is the fitted concentration of half-maximal effect; % is set by controls: 0 for no effect and ±100 for the full control effect
Target sequence (Q9UBT6 whole entry, looked up): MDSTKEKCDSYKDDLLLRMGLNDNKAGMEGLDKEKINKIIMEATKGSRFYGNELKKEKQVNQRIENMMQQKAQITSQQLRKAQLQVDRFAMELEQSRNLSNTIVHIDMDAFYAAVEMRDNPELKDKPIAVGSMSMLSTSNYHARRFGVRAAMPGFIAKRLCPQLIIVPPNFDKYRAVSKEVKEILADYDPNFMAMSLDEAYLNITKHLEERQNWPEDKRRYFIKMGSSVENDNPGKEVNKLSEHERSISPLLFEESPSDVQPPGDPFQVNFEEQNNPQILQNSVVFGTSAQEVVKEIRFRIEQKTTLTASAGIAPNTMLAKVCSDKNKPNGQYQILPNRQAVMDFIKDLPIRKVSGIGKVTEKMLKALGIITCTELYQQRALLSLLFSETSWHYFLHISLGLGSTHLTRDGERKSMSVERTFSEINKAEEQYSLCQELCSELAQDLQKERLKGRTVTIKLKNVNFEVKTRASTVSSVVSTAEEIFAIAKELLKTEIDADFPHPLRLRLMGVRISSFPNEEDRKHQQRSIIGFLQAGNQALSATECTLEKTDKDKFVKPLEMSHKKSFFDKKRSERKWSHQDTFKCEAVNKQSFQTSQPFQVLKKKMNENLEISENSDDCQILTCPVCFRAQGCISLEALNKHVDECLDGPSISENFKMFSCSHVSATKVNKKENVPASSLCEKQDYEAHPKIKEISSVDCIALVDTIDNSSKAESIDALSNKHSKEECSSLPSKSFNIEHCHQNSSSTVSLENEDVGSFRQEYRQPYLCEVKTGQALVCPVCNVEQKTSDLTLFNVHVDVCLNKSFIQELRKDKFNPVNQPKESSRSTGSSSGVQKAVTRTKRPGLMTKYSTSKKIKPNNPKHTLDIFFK
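Fluorescent qHTS in 1536-well format: enzyme (10 nM) and compound sat 15 min at room temperature before 50 nM substrate (final) was added. Signal taken at 0 and 10 min; no-enzyme buffer wells were negative controls.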
PI5P4Ka inh: PI5P4K alpha (human) kinase inhibition; hit rate 1.2% among 330,000; max response, %; P48426; PI5P4Kalpha enzyme, ADP-Glo luminescence, 60 min; hits give low values; active = max response of -50% or lower; inconclusive = between -30% and -50%; inactive = -30% or higher; note: value at the top dose of about 77 µM; % is set by controls: 0 for no effect and ±100 for the full control effect
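Controls without substrate or without enzyme flank wells where PI5P4Kalpha converts substrate using 5 microM ATP (final). Incubation lasts 60 minutes at room temperature; ADP formed is read by ADP-Glo luminescence.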
Pol eta inh-1: blocks human DNA polymerase eta activity | recombinant Pol eta, fluorescent DNA replication assay | Potency, µM (doses to about 114 µM), for inactives: at the highest dose activity change, negative = inhibition, actives largely listed as inhibitors | hit rate 1.2% among 390,000; note: potency is the fitted concentration of half-maximal effect; % is set by controls: 0 for no effect and ±100 for the full control effect
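Pol eta at 10 nM preincubated with compounds 15 min at room temperature; reaction started with fluorescent substrate (50 nM final) and read kinetically at 0 and 10 min.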
GALK inh confirm: galactokinase (human) inhibition, confirmation. Potency, µM (top dose mostly 115 µM), for the others: at the highest dose activity, negative = inhibition, usual class: inhibitors. purified GALK, Kinase-Glo ATP depletion luminescence. hit rate 70% among 150. shares compounds with Pol eta inh-1. AID 2015
Redox cycling: generates H2O2 by redox cycling, flagging GALK artifacts; shares compounds with Pol eta inh-1; Phenol red-HRP H2O2 redox cycling, absorbance 600 nm; Potency, µM (series often up to 115 µM), without a hit: at the top dose activity change, negative = H2O2 signal, actives largely listed as inhibitors; hit rate 40% among 150
HEK293 viability: counter-screen for GALK inhibitors: HEK293 cell cytotoxicity; shares compounds with Pol eta inh-1; HEK-293 viability, ATP luminescence (CellTiter-Glo), 24/48 h; Potency, µM (doses to about 46.1 µM), without a hit: at the highest dose activity change, negative = cytotoxicity, actives largely listed as inhibitors; hit rate 10% among 170; note: potency is the fitted concentration of half-maximal effect; % is set by controls: 0 for no effect and ±100 for the full control effect
Pol kappa inh-2: Pol kappa (human) inhibition, cherry-pick confirmation; AID 720501; shares compounds with Pol eta inh-1; Potency, µM, hits mostly inhibitors; hit rate 76% among 920; purified Pol-kappa, fluorescent strand-displacement substrate; note: potency is the fitted concentration of half-maximal effect
Pol eta inh-2: confirmation of human DNA polymerase eta inhibitors | hit rate 64% among 2,600 | AID 720502 | shares compounds with Pol eta inh-1 | Pol eta primer extension, TAMRA/BHQ fluorescence, 10 min | Potency, µM, usual class: inhibitors; note: potency is the fitted concentration of half-maximal effect
* marks the source's active call; other numbers are inactive results; ? = inconclusive; . = not tested or not shown; [ ] = dose if it differs, or a comment. Only some compounds are listed: those with a hit (about 2.8% of all), similar ones and a draw of the others. Unless noted, calls come from the whole dose curve; as a rule, active = well fitted curve in the direction sought with a large enough effect; inconclusive = small, poorly fitted or top-dose-only effect, or another doubt; inactive = no such curve, though single readings can be large; an effect the other way counts as inactive or inconclusive.

SMILES | Pol beta inh | Pol iota inh | PI4K2A inh | Pol kappa inh-1 | PI5P4Ka inh | Pol eta inh-1 | Pol eta inh-2 | others
CC(=O)c1ccc(S(=O)(=O)Nc2ccc(-n3cnnn3)cc2)cc1 | . | 40µM* | 3 | -35% | ? | 32µM* | ?
CCc1cc[n+](C2=C([O-])c3ccccc3C(=O)/C2=N\S(=O)(=O)c2cccs2)cc1 | ? | ? | -21 | -19% | ? | 50µM* | 76*
Cc1sc2ccccc2[n+]1CCCCBr | . | ? | . | 9% | . | . | .
COc1ccc(-c2cc(NC=O)c3ncc(-c4cccc(C(C)=O)c4)n3c2)cc1 | . | . | -5 | . | -27 | . | .
O=C(Nc1ccc(F)cc1)OCc1cn(Cc2cccc(F)c2F)nn1 | . | . | 2 | . | . | . | .
COc1ccc(C)cc1NC(=O)c1ccc2c(SCC(=O)O)c3c(nc2c1)CCCC3 | -9% | -15% | 0 | -7% | -3 | 12% | .
COc1cc(C(=O)NCCSc2ccccc2)cc(OC)c1OC | 1% | -22% | -6 | -4% | -1 | -11% | .
O=C(Nc1ccc(Cl)cc1)OC1CCC12CCC(c1ccccc1)CC2 (stereo not drawn) | . | . | -4 | . | . | . | .
CC(=O)c1cccc(NC(=O)c2cccc3c(-c4cccnc4)coc23)c1 | . | . | -3 | . | -3 | . | .
O=C(O)c1cc(S(=O)(=O)N2CCN(S(=O)(=O)c3ccc4ccccc4c3)CC2)ccc1Br | . | ? | -5 | -36% | -24 | 18µM* | 48* | Pol kappa inh-2=17*
Cc1cc(=O)oc2c(CN3CCC(C)CC3)c(O)c(Cl)cc12 | 16µM* | ? | 4 | ? | ? | 13µM* | ?
CCc1ccc(NS(=O)(=O)c2ccc3[nH]cc(C(=O)NC4CCCC4)c(=O)c3c2)cc1 | 50µM* | 89µM* | -5 | ? | . | ? | . | Pol kappa inh-2=?
CN(C)S(=O)(=O)Oc1ccsc1C(=O)Nc1ccc(Cl)c(Cl)c1 | 13% | -9% | -1 | -6% | 37 | ? | .
O=C(COC(=O)/C=C/c1ccco1)Nc1ccc(F)cc1Cl | 22µM* | ? | 2 | ? | -17 | ? | ?
N#CCC[C@H]1CC[C@]2(CCCN(C(=O)C3CCCCC3)C2)O1 | . | . | -9 | . | . | . | .
Cc1ccn2cc(-c3ccc(O)c(O)c3)nc2c1 | 10µM* | 14µM* | ? | 20µM* | -29 | 22µM* | ?
Cc1ccc(-n2c3nc(=O)[nH]c(=O)c-3cc3cc([N+](=O)[O-])ccc32)cc1C | -7% | 50% | -7 | -7% | -16 | 20µM* | ?
CCOC(=O)C1CCN(C(=O)C(C)(C)NC(=O)Nc2ccc(C(F)(F)F)cc2Cl)CC1 | . | . | -2 | . | . | . | .
N#CC1=C(SCC(=O)Nc2ccc(C(=O)O)cc2)NC(=O)CC1c1ccco1 (stereo not drawn) | ? | 25µM* | -5 | ? | ? | 20µM* | 60*
Cc1cc(SCC(=O)N2c3ccccc3NC(=O)CC2C)nc2ccccc12 (stereo not drawn) | . | . | 5 | . | -15 | -1% | .
Cc1occc1C(=O)Nc1cccc(/C=C/C(=O)O)c1 | . | ? | -10 | ? | -3 | 18µM* | 27*
CCOC(=O)c1ccc(Cl)c(NC(=O)c2ccc(-c3ccccc3)cc2)c1 | -1% | 6% | -2 | -18% | . | -5% | .
C=CCn1c(SCC(=O)N2CC(=O)Nc3ccccc32)nc2scc(-c3cccs3)c2c1=O | 3% | ? | -10 | -8% | 2 | 5% | .
CC1CCC/C(=C\Nc2ccc3c(c2)OCO3)C1=O (stereo not drawn) | 33% | 12% | -6 | -5% | -16 | 5% | .
Cc1ccc(C(=O)C2CCN(CC(=O)N3CC(C)CC(C)C3)CC2)cc1 (stereo not drawn) | . | . | 0 | . | . | . | .
SMILES | Pol beta inh | Pol iota inh | PI4K2A inh | Pol kappa inh-1 | PI5P4Ka inh | Pol eta inh-1 | Pol eta inh-2 | others
COC(=O)c1ccccc1Nc1ccccc1 | 11% | 2% | 6 | -5% | . | -14% | .
O=C1/C(=C/c2ccc(C(=O)O)cc2)CCC/C1=C\c1ccc(C(=O)O)cc1 | -9% | ? | -7 | 0% | ? | 8.9µM* | 30*
Cc1c(NC(=O)C(C)OC(=O)c2ccc([N+](=O)[O-])s2)c(=O)n(-c2ccccc2)n1C (stereo not drawn) | 10µM* | ? | -2 | ? | -9 | 50µM* | ?
COP(=O)(OC)C(Cc1ccccc1)NC(=O)CNC(=O)OCc1ccccc1 (stereo not drawn) | . | . | 2 | . | . | . | .
NNC(=O)/C(=C\c1ccco1)NC(=O)c1ccco1 | 14% | ? | 0 | -21% | -1 | -9% | .
Cc1ccc(-c2ccc(/C=N/N3C(=O)C4C5C=CC(CC5)C4C3=O)o2)c([N+](=O)[O-])c1 (stereo not drawn) | 5% | 11% | 0 | -15% | . | -6% | .
CN1CCN(c2ncc3nc(-c4cc(F)cc(F)c4)c(=O)n(CCc4ccccc4)c3n2)CC1 | . | . | . | 5%[60.1 µM] | . | . | .
CC(C)Sc1ncc(Cl)c(C(=O)N(Cc2ccc(N(C)C)cc2)C2CCS(=O)(=O)C2)n1 (stereo not drawn) | ? | ? | -10 | -22% | . | 79µM* | ? | Pol kappa inh-2=?
Cc1ccc(OCc2ccc(-c3nc(C#N)c(N4CCN(c5cccc(Cl)c5)CC4)o3)o2)cc1 | 8% | 26% | -1 | -19% | . | -11% | .
Cc1cccc(Oc2ccc3c(c2)Oc2ccccc2NC3=O)c1 | 13µM* | 71µM* | 2 | ? | . | 50µM* | ?
